From PubChem BioAssay (NCI)
Compounds without any hit were thinned out: in the full panel of roughly 83,000, 20% have a hit.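 A percent growth of 40 corresponds to 60% growth inhibition; 0 means no net growth; -100 means all cells died. Active threshold: below 10.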 Unmarked numbers belong to inactive results. Activity calls are given as the source filed them.

Assays:
Assay in all cases: NCI-60 one-dose screen, 48 h (100 = growth as untreated, 0 = no growth, -100 = all killed)
Details in all cases: 10 µM unless noted
[1] = tested on: NCI-H23 lung
[2] = tested on: NCI-H226 lung
[3] = tested on: NCI-H322M lung
[4] = tested on: HOP-62 NSCLC
[5] = tested on: HOP-92 NSCLC
[6] = tested on: NCI-H522 lung
[7] = tested on: A549/ATCC NSCLC
[8] = tested on: 786-0 renal
[9] = tested on: COLO 205 colon
[10] = tested on: DU-145 prostate
[11] = tested on: K-562 leukemia
[12] = tested on: MALME-3M melanoma
[13] = tested on: MDA-MB-231 breast
[14] = tested on: RXF 393 renal
[15] = tested on: SF-268 CNS
[16] = tested on: SF-295 CNS
[17] = tested on: SF-539 CNS
[18] = tested on: UACC-257 melanoma
[19] = tested on: M14 melanoma

SMILES | growth [1] | growth [2] | growth [3] | growth [4] | growth [5] | growth [6] | growth [7] | growth [8] | growth [9] | growth [10] | growth [11] | growth [12] | growth [13] | growth [14] | growth [15] | growth [16] | growth [17] | growth [18] | growth [19]
COC(=O)CCC(=O)C(=O)OC | 0.491% [10 mM] (active) | -14.9% [10 mM] (active) | 10.2% [10 mM] | 11.3% [10 mM] | -16% [10 mM] (active) | -63.9% [10 mM] (active) | 26% [10 mM] | 5.84% [10 mM] (active) | 79.8% [10 mM] | 10.6% [10 mM] | 7.9% [10 mM] (active) | 42.4% [10 mM] | 35.5% [10 mM] | -8.87% [10 mM] (active) | -10.3% [10 mM] (active) | 30.2% [10 mM] | 4.1% [10 mM] (active) | -15.1% [10 mM] (active) | 7.27% [10 mM] (active)
Oc1c(Cl)cc(Cl)cc1/C=N/Nc1nnc(N/N=C/c2cc(Cl)cc(Cl)c2O)c2ccccc12 | -20.6% (active) | -37.5% (active) | 21% | 20.6% | 13.9% | 14.1% | 22.8% | -22.2% (active) | 8.23% (active) | 21.8% | 9.41% (active) | 10.4% | 21.3% | -16.3% (active) | 6.61% (active) | -1.51% (active) | -17.7% (active) | 38.5% | 5.83% (active)
O=C(Nc1cccc([N+](=O)[O-])c1)c1cc2ccccc2cc1O | -0.282% (active) | 1.25% (active) | 14.8% | 0.534% (active) | -9.02% (active) | -3.91% (active) | 11.1% | 8.07% (active) | -66.1% (active) | 10.6% | -9.38% (active) | -23.3% (active) | -43% (active) | 5.31% (active) | 18.3% | -9.62% (active) | 4.44% (active) | -10.1% (active) | 19%
CNC(=O)c1cc(Oc2ccc3nc(NC(C)=O)sc3c2)ccn1 | 103% | 101% | 104% | 109% | 99.9% | 104% | 102% | 94.6% | 105% | 101% | 81.8% | 92.7% | 98.7% | 115% | 97.4% | 95.2% | 94.3% | 102% | 101%
O=C(NCc1ccccc1)Nc1ccccc1CNc1nc(Nc2ccc(OCCN3CCCC3)cc2)ncc1Cl | 85.4% | 109% | 109% | 86.2% | 83.8% | 108% | 97.5% | 46.7% | 112% | 78.4% | 64.5% | 90.7% | 97% | 79.4% | 83.2% | 95.5% | 92.4% | 102% | 99.7%
N#CCSc1nnc2n(Cc3ccccc3)c(=O)c3c4c(sc3n12)CCCC4 | 105% | 102% | 102% | 91.9% | 71.3% | 104% | 80.4% | 76.3% | 106% | 107% | 70.5% | 99.5% | 98.8% | 83% | 98% | 102% | 104% | 98.9% | 109%
COc1cc(OC)cc(C2=C3CC[C@@H]4[C@H](CC[C@]5(C)C(=O)CC[C@@H]45)C3=CC3C(O)c4cccnc4N4C(=O)COC234)c1 (stereo partly drawn) | 98.6% | 102% | 114% | 95.3% | 104% | 90.3% | 94.2% | 98.5% | 109% | 110% | 92.7% | 103% | 97.8% | 107% | 92.8% | 97.6% | 102% | 98.1% | 104%
